Screening results: PubChem, several laboratories
A selection: hits, their analogues and other compounds. The true share with any hit is near 1.2%.
p97 ATPase inh = blocks human p97 ATPase activity; P55072; recombinant p97 ATPase, Kinase-Glo ATP luminescence, 3 h; inhibition, % at 8 µM; 220,000 compounds, 0.42% hits; AID 1481; in the data active = inhibition above about 15%;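 note: 0% = DMSO vehicle and 100% = wells lacking enzyme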
DTT redox prof = compounds producing H2O2 with reducing agent – biochemical, NIH compound library profiling, artefact control for MLSCN library redox annotation, primary screen; activation, % at 10 µM; DTT-dependent redox cycling H2O2, phenol red/HRP absorbance; 100% = 100 µM peroxide control, 0% = buffer; 200,000 compounds, 0.03% hits;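 active = activation of at least 50% relative to the plate's high and low controls in the primary single-dose screen; inactive = activation below 50%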;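 note: compound incubated with DTT at 0.8 mM final as the reducing agent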
FAS TE block = inhibitors of human fatty acid synthase thioesterase domain | P49327 | recombinant FAS-TE, OMFH fluorogenic substrate, fluorescence endpoint | inhibition, % at 15 µM | 360,000 compounds, 0.67% hits | AID 602261;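 active = compounds whose normalised, plate-corrected inhibition of enzyme fluorescence in the single-dose primary screen is 50% or more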;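 note: 0% = DMSO with enzyme and 100% = substrate without enzyme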
Furin inh = blocks human furin protease activity | 220,000 compounds, 0.061% hits | inhibition, % at 20 µM or 30 µM | AID 463115 | purified furin, fluorogenic substrate cleavage | P09958; in the data active = inhibition above about 25%
PKD1 kinase inh = inhibitors of human PKD1 kinase | Q15139 | PKD1 kinase fluorescence polarization assay | inhibition, % (concentration not given with the values) | 200,000 compounds, 0.056% hits | AID 797; in the data active = inhibition above about 50%
SUMO HTRF inh = inhibitors of human SUMOylation (UBC9); HTRF SUMOylation assay, SAE1/SAE2 + UBC9, in vitro; inhibition, % at 35 µM; 290,000 compounds, 0.36% hits; in the data active = inhibition above about 50%, passing the limit was not always enough
FAS-TE conf = confirmation of human fatty acid synthase thioesterase inhibitors; shares compounds with FAS TE block; recombinant FAS-TE, OMFH fluorogenic substrate, fluorescence; inhibition, % at 15 µM; 2,300 compounds, 45% hits; AID 624325;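 active = compounds inhibiting the enzyme by at least 50% at 15 µM in any one of the replicates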;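 note: 0% = enzyme with DMSO only and 100% = wells lacking enzyme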
* = called active by the depositor; x = not tested or not shown.

SMILES	p97 ATPase inh	DTT redox prof	FAS TE block	Furin inh	PKD1 kinase inh	SUMO HTRF inh	FAS-TE conf
CCOC(=O)N1CCN(C(=O)/C(=C/c2ccc(N(C)C)cc2)NC(=O)c2ccccc2)CC1	x	x	-8.5	x	x	x	x
COc1ccccc1NC(=O)COc1ccccc1C(=O)c1cnn(-c2ccccc2)c1	-3.5	1.9	36.0	-10.3	-4.0	-12.2	x
CC(OC(=O)CCC(=O)c1ccc(F)cc1)C(=O)NC1CCCCC1C (configuration not stated)	x	x	0.0	x	x	10.7	x
CC(C)(C)N1C(=O)[C@H]2[C@@H](c3ccc(Br)cc3)N3C(=O)N(c4ccccc4)C(=O)[C@@]3(Cc3ccccc3)[C@H]2C1=O	x	x	87.0*	x	x	x	2.4
O=C(Nc1nc(-c2ccc3ccccc3c2)cs1)C1CCN(S(=O)(=O)c2cccs2)CC1	5.7	-0.2	87.6*	-17.7	2.8	-35.7	6.6
O=C(COc1ncnc2ccccc12)Nc1ccc(Cl)c([N+](=O)[O-])c1	0.7	0.0	67.8*	-3.5	4.4	-10.6	66.5*
O=C(CSc1ccccn1)Nc1ccc(Cl)c([N+](=O)[O-])c1	6.3	-1.8	8.1	-25.7	-2.5	10.8	x
N/C(=N\OC(=O)CCC1CCCC1)c1cccc([N+](=O)[O-])c1	7.8	0.4	62.4*	-12.3	3.5	-3.5	66.4*
O=C(Nc1cccc(C(F)(F)F)c1)c1ccccc1NC(=O)C1CCCCC1	5.7	0.2	4.1	-5.1	-6.7	-8.6	x
CCc1nn(CC(=O)NC2CCN(Cc3ccccc3)CC2)c(=O)c2cc3cc(F)ccc3n12	x	x	-1.4	x	x	15.3	x
CC1(C(=O)NS(=O)(=O)c2ccc(C#N)cc2)CCN1C(=O)CCc1ccc(Cl)cc1Cl (configuration not stated)	x	x	42.1	x	x	x	x
O=C(COc1ccc2c(-c3ccccc3)cc(=O)oc2c1)NC(Cc1c[nH]c2ccccc12)C(=O)O (configuration not stated)	x	x	8.9	x	x	x	x
CCOC(=O)c1ccc(S(=O)(=O)N2CCN(c3ccccn3)CC2)cc1	x	x	3.8	x	x	-6.3	x
Cc1ccc(NC2(c3nnnn3-c3c(C)cccc3C)CCCCC2)cc1	-8.5	-0.5	53.6*	0.7	-1.9	-14.5	29.8
COc1cc(/C=C/C(=O)OCC(=O)Nc2sc3c(c2C#N)CCC(C)C3)ccc1OCC#N (configuration not stated)	11.9	-0.5	64.5*	-14.0	0.7	4.0	17.4
Cc1ccc2cc3cc(C(=O)N4CCCCC4C)oc3nc2c1 (configuration not stated)	-7.0	1.2	83.5*	0.3	6.5	8.1	61.2*
Cn1c(=O)c2sccc2n2c(CCCC(=O)NC3CCN(Cc4ccccc4)CC3)nnc12	x	x	-1.0	x	x	14.5	x
CC(C)(C)C(=O)OCc1ccc(C2=CC(=O)CC(C)(C)C2=O)cc1	x	x	82.4*	x	x	x	82.4*
CN(C)c1nc(N2CCN(c3ccccc3)CC2)c(C#N)c(=O)o1	2.6	1.5	16.6	-5.3	-15.6	2.4	x
COC(=O)[C@@H](NCc1ccc(OC)c(B(O)O)c1)C(C)C	x	x	-6.5	x	x	x	x
CC(Oc1ccc(Cl)cc1)C(=O)N1CCN(C(=O)c2ccco2)CC1 (configuration not stated)	x	x	-4.8	x	x	x	x
CCc1ccc([C@H]2C[C@H]3[C@H]4C(=O)N(c5ccccc5)C(=O)[C@H]4CC(=O)[C@@H]3CN2S(=O)(=O)c2ccc(C)cc2)cc1	x	x	74.2*	x	x	x	13.1
COc1ccc(-c2csc3nc(-c4ccccc4OC)oc(=O)c23)cc1	6.5	0.3	62.8*	-15.9	-2.3	6.0	42.3
O=C(CSc1nc2nn(-c3ccccc3)c(=O)c-2c2n1CCCCC2)Nc1cccc(F)c1	x	x	49.5	x	x	x	x
CCN(CC(=O)NCc1cccs1)C(=O)c1cccc(S(=O)(=O)N(CC)c2ccccc2)c1	x	x	5.5	x	x	x	x
SMILES	p97 ATPase inh	DTT redox prof	FAS TE block	Furin inh	PKD1 kinase inh	SUMO HTRF inh	FAS-TE conf
O=C(Cn1cc(C(F)(F)F)cc(Cl)c1=O)NCc1ccc(Cl)cc1Cl	x	x	2.1	x	x	6.5	x
COc1ccccc1Oc1c(C)oc2c(CN3CCOCC3)c(O)ccc2c1=O	-1.1	x	-6.9	-16.7	x	29.2	x
Cc1ccc([N+](=O)[O-])cc1NC(=O)CN(C(=O)c1ccc(Cl)cc1)C1CCCCC1	2.1	-4.5	85.6*	-12.4	0.5	-5.1	91.0*
COC(=O)c1cc([N+](=O)[O-])c(-n2cncn2)c([N+](=O)[O-])c1	4.8	0.3	57.4*	-18.1	6.0	11.6	29.1
CC1(C(=O)Nc2ccc(Cl)c(Cl)c2)CCN1C(=O)CC1CCCC1 (configuration not stated)	x	x	62.2*	x	x	x	54.4*
COc1ccc(CNc2nc(C)c([N+](=O)[O-])c(C)c2C#N)cc1	-3.7	0.7	43.2	-9.7	-9.6	-6.6	x
COc1ccc(N(CC(=O)N/N=C/c2ccc(OC3CSC3)cc2)S(=O)(=O)c2ccccc2)cc1	7.4	1.2	50.2*	-27.8	-2.5	8.1	6.0
CCC(C)(C)C1CCC(=NNS(=O)(=O)c2ccc(C)c([N+](=O)[O-])c2)CC1 (configuration not stated)	3.5	0.3	72.7*	-9.1	-1.8	-25.7	57.9*
CCOc1cc(/C=C/c2ccc3cccc([N+](=O)[O-])c3n2)ccc1O	-5.0	-0.2	11.5	-2.8	-10.0	-12.2	x
CN(Cc1nccn1C)C(=O)c1ccc2nc(Cc3ccccc3F)oc2c1	x	x	-3.2	x	x	0.6	x
Cc1c(C)c2ccc(OCC(=O)N3CCN(c4ccccc4)CC3)cc2oc1=O	x	x	56.4*	x	x	22.4	63.5*
Cc1ccc(NC(=O)CN(C)C(=O)c2cccc(-n3cccc3)c2)cc1	x	x	1.1	x	x	x	x
Cc1ccc2cc3cc(C(=O)N4CC(C)CC(C)C4)oc3nc2c1 (configuration not stated)	-2.7	2.8	81.9*	-17.6	-8.0	3.9	41.9
Cc1ccccc1Cn1cc(S(=O)(=O)c2ccc(C(C)C)cc2)c(=O)c2cc3c(cc21)OCO3	x	x	61.8*	x	x	x	32.4
Nc1ccn(C2CSC(CO)O2)c(=O)n1 (configuration not stated)	x	x	-8.0	x	x	x	x
C=CCn1cc(-c2ccc(Cl)cc2)cc(C#N)c1=O	-0.7	0.3	9.4	-22.8	-2.1	24.2	x
Cc1ccc(S(=O)(=O)N2CC3(O)CN(C(=O)OC(C)C)N(C(=O)OC(C)C)CC3(OC(=O)NCc3ccccc3F)C2)cc1 (configuration not stated)	x	x	11.4	x	x	x	x
CC1(c2ccc3c(c2)OCCCO3)NC(=O)N(CC(=O)NCCc2ccccc2)C1=O (configuration not stated)	x	x	-5.7	x	x	x	x
N/C(=N\OC(=O)CC1CCCCC1)c1ccc([N+](=O)[O-])cc1	1.9	-0.5	2.0	-11.9	8.5	-9.4	x
CCCCCCCOC(=O)c1nc(Cl)c(Cl)c(N)c1Cl	-4.6	-0.1	54.5*	-10.1	3.7	-19.1	35.1
Cc1ccc(C(=O)N/N=C/c2cccnc2)cc1Cl	x	x	-7.7	x	x	x	x
O=C(NC(=S)Nc1cccc(C(F)(F)F)c1)c1ccc2nonc2c1	-2.9	x	50.8*	-15.3	x	0.9	20.4
COc1ccc([N+](=O)[O-])cc1NC(=O)CSc1nc(C)cc(C)n1	5.2	0.1	18.0	-19.4	-10.3	-0.1	x
CN(C)C1=NC[C@H](Cc2ccccc2)N1CC1CCCCCC1	x	x	-32.6	x	x	x	x
